From PubChem BioAssay (NCI)
Several values for one entry are separate records, joined by “and”; a condition that tells them apart may be missing. Equal values may be shown once. About 83,000 compounds went through this panel and 20% of them were active in at least one assay; those are over-represented in the sample as a whole.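 48-hour exposure, single concentration, 96-well plates; percent growth endpoint where 0 means no net growth. Active: below 10.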 Activity calls are given as the source filed them.

Assays:
Experiment in all cases: NCI-60 one-dose screen, 48 h (100 = growth as untreated, 0 = no growth, -100 = all killed)
NCI/ADR-RES ovarian = details: 10 µM
T-47D breast = details: 10 µM
BT-549 breast = details: 10 µM
MDA-MB-435 melanoma = details: 10 µM
SW-620 colon = details: 10 µM
MCF7 breast = details: 10 µM unless noted
HCT-116 colon = details: 10 µM
HCC-2998 colon = details: 10 µM
KM12 colon = details: 10 µM

Structure (SMILES)	growth (NCI/ADR-RES ovarian)	growth (T-47D breast)	growth (BT-549 breast)	growth (MDA-MB-435 melanoma)	growth (SW-620 colon)	growth (MCF7 breast)	growth (HCT-116 colon)	growth (HCC-2998 colon)	growth (KM12 colon)
C[C@@H]1C[C@@H]([C@H](O)CC2CC(=O)NC(=O)C2)C(=O)[C@@H](C)C1	0.354% (active)	1.15% (active)	3.02% (active)	9.77% (active)	8.04% (active)	9.88% (active)	0.0527% (active)	2.14% (active)	5.65% (active)
O=[N+]([O-])/C=C/c1ccc([N+](=O)[O-])cc1	78.7% (inactive) and 85.8% (inactive)	48.7% (inactive) and 57.1% (inactive)	-75.2% (active) and 88.7% (inactive)	-48.9% (active) and 81.1% (inactive)	-72.6% (active) and 12.2% (inactive)	-14.5% (active) and 23.1% (inactive)	-93% (active) and 48.4% (inactive)	-91% (active) and 98.9% (inactive)	–
NC(Cc1ccccc1)c1ccccc1 (stereo unspecified)	106% (inactive) and 102% (inactive)	95.7% (inactive) and 101% (inactive)	91.1% (inactive) and 89.4% (inactive)	106% (inactive) and 102% (inactive)	112% (inactive) and 104% (inactive)	97.5% (inactive) and 97% (inactive)	99.7% (inactive) and 98.4% (inactive)	105% (inactive) and 102% (inactive)	–
C=C1C(=O)O[C@@H]2C[C@@H](C)[C@@H]3C=CC(=O)[C@@]3(C)[C@@H](O)[C@H]12	12.9% (inactive)	-58.1% (active)	-85.1% (active)	-88.2% (active)	-30.5% (active)	-4.11% (active)	-93.5% (active)	-97.7% (active)	–
COC12C(COC(N)=O)C3=C(C(=O)C(C)=C(N)C3=O)N1CC1C2N1C (stereo unspecified)	66.9% (inactive)	52.8% (inactive)	60% (inactive)	68.6% (inactive)	36.8% (inactive)	27.5% (inactive)	44.3% (inactive)	-4.28% (active)	–
COC(=O)C1C(O)C(C)C(O)C(C)/C=C\C=C(C)C(=O)Nc2c(C)c(OC(C)=O)c3c(c2O)C(=O)C(C)=C2OCOC(=C23)C(C)=CC(C)(O)C(O)C(C)C1O (stereo unspecified)	105% (inactive)	100% (inactive)	121% (inactive)	100% (inactive)	94.2% (inactive)	93.6% (inactive)	99.9% (inactive)	91.6% (inactive)	–
O=[N+]([O-])c1ccc(Br)c([N+](=O)[O-])c1	99% (inactive)	54.4% (inactive)	104% (inactive)	102% (inactive)	44.4% (inactive)	52.5% (inactive)	32.3% (inactive)	96.2% (inactive)	53.6% (inactive)
Cc1cc([N+](=O)[O-])c2ccccc2[n+]1[O-]	7.18% (active) and 0.529% (active)	-6.69% (active) and -8.77% (active)	-36.6% (active) and -19.4% (active)	-53.1% (active) and -81.3% (active)	-10.5% (active) and -30% (active)	-11.2% (active) and 4.36% (active)	-26.4% (active) and 0.608% (active)	-67.8% (active) and -90.8% (active)	-40.8% (active) and -59.2% (active)
CN(CCCl)c1ccc(/C=C/C2=[N+](C)c3ccccc3C2(C)C)cc1	105% (inactive)	29.3% (inactive)	20.7% (inactive)	12% (inactive)	19.8% (inactive)	14.9% (inactive)	7.48% (active)	26% (inactive)	–
COS(=O)(=O)c1ccccc1	107% (inactive)	104% (inactive)	107% (inactive)	108% (inactive)	108% (inactive)	99.5% (inactive)	102% (inactive)	101% (inactive)	–
Oc1ccccc1-c1ccccc1	99.9% (inactive) and 110% (inactive)	94% (inactive)	111% (inactive) and 96.9% (inactive)	107% (inactive) and 111% (inactive)	109% (inactive) and 103% (inactive)	98.1% (inactive) and 94.1% (inactive)	109% (inactive) and 96.6% (inactive)	92.7% (inactive)	–
COc1ccccc1/C=C/[N+](=O)[O-]	91.4% (inactive)	50.7% (inactive)	82.4% (inactive)	39.3% (inactive)	58.8% (inactive)	28.8% (inactive)	36.2% (inactive)	88.7% (inactive)	–
COc1cc([C@@H]2c3cc4c(c(O)c3C[C@H]3COC(=O)[C@@H]32)OCO4)cc(OC)c1OC	-28.9% (active)	60.8% (inactive)	-12.9% (active)	-19.6% (active)	15.9% (inactive)	8.86% (active)	-38.4% (active)	-54.8% (active)	–
Cc1cc(C(C)(C)c2ccc(O)c(C)c2)ccc1O	88.1% (inactive)	81.3% (inactive)	108% (inactive)	80.4% (inactive)	97.2% (inactive)	119% (inactive)	86.4% (inactive)	104% (inactive)	92.3% (inactive)
O=[N+]([O-])c1cc[n+]([O-])c2ccccc12	-55.1% (active)	-20.5% (active)	-65.9% (active)	-70.7% (active)	-69.3% (active)	-16.7% (active)	-71.2% (active)	-94.5% (active)	-89.5% (active)
Oc1c(Cl)cc(Cl)c2ccccc12.[Cu+2]	91.9% (inactive)	82.9% (inactive)	106% (inactive)	-83.4% (active)	88.3% (inactive)	74.3% (inactive)	71.8% (inactive)	86% (inactive)	98.9% (inactive)
CCOP(=O)(OCC)C(O)c1ccccc1Cl (stereo unspecified)	103% (inactive)	89.1% (inactive)	109% (inactive)	119% (inactive)	99.2% (inactive)	103% (inactive)	98.8% (inactive)	102% (inactive)	–
COC1CC2C=C(C)/C=C/C=C/C(=O)NC(c3ccccc3)C/C=C/CCC(O)CC(=O)C2=C1O (stereo unspecified)	-44.5% (active)	-65.5% (active)	-98% (active)	-90.5% (active)	-75.9% (active)	-68.8% (active)	-96.7% (active)	-53% (active)	–
[Cl][Hg][c]1ccc(Cl)s1	57.1% (inactive)	-68.5% (active)	14.2% (inactive)	4.96% (active)	-26.9% (active)	-37.1% (active)	15.8% (inactive)	111% (inactive)	–
COC(C(=O)C(O)C(C)O)C1Cc2cc3cc(OC4CC(OC(C)=O)C(OC5CC(O)C(OC)C(C)O5)C(C)O4)cc(O)c3c(O)c2C(=O)C1OC1CC(OC2CC(OC3CC(C)(O)C(OC(=O)C(C)C)C(C)O3)C(O)C(C)O2)C(O)C(C)O1 (stereo unspecified)	47.4% (inactive)	-24.1% (active)	-74.8% (active)	-89.4% (active)	-12% (active)	1.47% (active)	-40.2% (active)	-94.4% (active)	–
COC12c3c(C)cc(O)c4c(=O)occ(c34)C(=O)C1C13COC(=O)c4c(O)cc(C)c(c41)C(=O)C2C3OC(C)=O (stereo unspecified)	97.1% (inactive)	94% (inactive)	96.2% (inactive)	173% (inactive)	99.7% (inactive)	89.5% (inactive)	99.1% (inactive)	97.3% (inactive)	103% (inactive)
CC(=O)[O][Hg][c]1c(C)c(C)cc(C)c1C	78.1% (inactive)	-27.8% (active)	-70.4% (active)	-91.4% (active)	-93.5% (active)	-6.63% (active)	-98.8% (active)	12.5% (inactive)	–
COc1cc(/C=C/[N+](=O)[O-])cc(OC)c1OC	27.3% (inactive)	13.1% (inactive)	40.6% (inactive)	-22.4% (active)	-50.5% (active)	6.55% (active)	-19.2% (active)	-19.9% (active)	–
O=[P+](O)c1ccccc1	106% (inactive)	99.9% (inactive)	104% (inactive)	118% (inactive)	106% (inactive)	95.9% (inactive)	100% (inactive)	–	–
Cc1ccc(C(=O)C2C(c3ccccc3)N2C2CCCCC2)cc1 (stereo unspecified)	103% (inactive) and 99.7% (inactive)	87.8% (inactive) and 89.7% (inactive)	104% (inactive) and 105% (inactive)	95% (inactive) and 88.3% (inactive)	106% (inactive) and 95.2% (inactive)	97% (inactive) and 94.2% (inactive)	92.5% (inactive) and 75.3% (inactive)	114% (inactive) and 113% (inactive)	–
COc1ccc2c(ccc3oc([N+](=O)[O-])cc32)c1	2.89% (active)	15.3% (inactive)	-35.1% (active)	-77% (active)	7.19% (active)	6.64% (active)	4.98% (active)	-59.3% (active)	–
CC/C(=C/c1ccc(OC)cc1OC)[N+](=O)[O-]	41.8% (inactive)	-12.9% (active)	37.1% (inactive)	46% (inactive)	-20.1% (active)	0.465% (active)	-58.8% (active)	102% (inactive)	25.5% (inactive)
N#CCc1ccccc1	103% (inactive)	103% (inactive)	91.7% (inactive)	110% (inactive)	100% (inactive)	97.7% (inactive)	102% (inactive)	106% (inactive)	–
